Screening results deposited in PubChem by National Center for Advancing Translational Sciences (NCATS).
Cycloheximide cs – affects cycloheximide protein synthesis inhibition readout, counter-screen; cell reporter, cycloheximide protein synthesis inhibition counterscreen; max response, %; 300,000 tested, 12% active; AID 2314; in the data active = max response mostly above about 13%, no sharp cut-off; inactive = mostly below about 14%; note: read at 38.3 µM for the half of the compounds with a filed dose; 0% is about no effect
Pf growth 96h – inhibits malaria parasite growth, 96 h | P. falciparum luciferase reporter growth, 96 h | Potency, µM (series often up to 28.7 µM), for the others: at the top dose activity change, negative = inhibition, actives largely listed as inhibitors | 320,000 tested, 6.9% active | AID 504834; note: potency is the fitted concentration of half-maximal effect; % is set by controls: 0 for no effect and ±100 for the full control effect
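Two parasite generations (96 h, 37 C, 5% CO2) of compound exposure in infected erythrocytes (0.05% parasitemia, 2% hematocrit). Luciferase-reporter P. falciparum; decreased luminescence indicates inhibited growth, aimed at apicoplast-acting delayed death.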
HCMV inh – inhibitors of human cytomegalovirus; HFF cells, HCMV-luciferase reporter, 72 h; stronger effect = lower value; activity change, negative = inhibition, % at 57.5 µM; 410,000 tested, 4.5% active; in the data active = activity change below about -60%; inconclusive = no clear call, values can overlap the other calls; inactive = above about -39%; note: % is set by controls: 0 for no effect and ±100 for the full control effect
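Human foreskin fibroblasts infected with luciferase-reporter HCMV at MOI 1 PFU/cell, compounds at two doses. Luciferase measured 72 h post infection; normalized to buffer-only basal and Salinomycin (10uM) controls.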
Pf growth 48h – P. falciparum growth inhibition at 48 hours (one generation). AID 504832. P. falciparum luciferase growth in erythrocytes, 48 h. Potency, µM (doses to about 28.7 µM), for inactives: top-dose activity change, negative = inhibition, most hits filed as inhibitors. 310,000 tested, 5.9% active; note: potency is the fitted concentration of half-maximal effect; % is set by controls: 0 for no effect and ±100 for the full control effect
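Luciferase-expressing parasites in RBCs, 2% Hct / 0.1% parasitemia final; RPMI 1640 + 0.5% Albumax; 37 C, 5% CO2, one generation; luminescence read-out, lower signal = inhibition.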
Shiga inhibitor – blocks Shiga toxin action in Vero cells | Vero cells, Shiga toxin protein synthesis inhibition reporter | inhibition, % at 38.7 µM | 290,000 tested, 9.2% active | AID 2315; in the data active = inhibition mostly above about 28%, no sharp cut-off; inactive = mostly below about 43%; note: 0% is about no effect
Starred values were filed as active, the others as inactive; i = inactive; ? = inconclusive; / = no result shown; [ ] = remark or other dose. Most compounds without a hit are left out; they make up all but 20% or so of the library. Unless noted, calls come from the whole dose curve; as a rule, active = well fitted inhibition curve with a large enough effect; inconclusive = small, poorly fitted or top-dose-only effect, or another doubt; inactive = no such curve, though single readings can be large or run the other way.

SMILES	Cycloheximide cs	Pf growth 96h	HCMV inh	Pf growth 48h	Shiga inhibitor
OCCCCNCc1cc(Br)ccc1OCc1ccccc1F	-0.2	27.1%	43.6	?	-3.8
O=C(c1cc(C2CC2)nc2ccc(Br)cc12)N1N=C(C(F)F)CC1(O)C(F)F (centres undefined)	-5.5	9.28µM*	-73.2*	?	-11.0
Cc1ccc(NC(=O)CCNC(=O)c2ccco2)cc1F	12.8*	23.0%	47.3	3.2%	25.7
O=C(O)c1cn(-c2ccccc2)nc1-c1ccc(F)cc1	-2.7	0.0%	0.0	32.0%	-11.3
O=C(Nc1ccccc1F)OC1CN2CCC1CC2 (centres undefined)	5.0	0.0%	-36.2	38.3%	-9.5
CC(=O)c1cc(C(=O)Nc2ccc(C(=O)O)cc2)oc1C	-4.2	/	-6.7	12.8%	19.2
CC(C)Nc1ccc(Nc2ccnc3cc4ccccc4cc23)cc1	8.9	0.586µM*	-100.1*	0.522µM*	9.3
O=C(/C=C/c1ccccc1)CC(O)(c1ccccc1)C(F)(F)F (centres undefined)	-1.8	?	-102.4*	/	-30.4
COc1ccc(-c2nnc(SCC(=O)Nc3cccc(C(F)(F)F)c3)nc2-c2ccc(OC)cc2)cc1	/	/	6.9	/	/
OC(c1ccc(F)cc1)C(c1ccccc1)N1CCOCC1 (centres undefined)	5.6	1.85µM*	-21.4	3.8%	-17.9
CN(Cc1cn(-c2ccccc2)nc1-c1ccc2c(c1)OCO2)Cc1nccn1C	0.6	10.2%	-28.2	11.7µM*	-11.2
CC(=O)Nc1ccc(NC(=O)Cn2c(=O)n(-c3ccc(C)cc3)c(=O)c3oc4ccccc4c32)cc1	-0.9	?	-64.9*	2.7%	40.5
O=C(c1ccc(Cl)c(S(=O)(=O)N2CCc3ccccc3C2)c1)N1CCN(c2ccccc2)CC1	-1.6	?	-20.2	?	-11.3
C=CCN=C1SC(C)C(=O)N1S(=O)(=O)c1ccccc1 (centres undefined)	-1.0	7.38µM*	14.2	6.1%	-13.1
O=C(CCc1nnc(C2CCCCC2)o1)NCCCOc1cccnc1	-1.8	?	19.4	7.3%	-3.4
O=C(CSc1ccccn1)N1CCc2ccccc21	40.2*	-0.3%	-19.8	388.9%	115.9*
CSc1nnc(N2C(=O)C(O)=C(C(=O)c3ccco3)C2c2ccc(F)cc2)s1 (centres undefined)	28.2*	-20.2%	-6.8	11.2%	20.7
Cc1ccc(C23CC4CC(CC(CN)(C4)C2)C3)cc1	-4.9	?	-22.4	10.4µM*	-23.5
CCOc1cc(CN2CCN(C(=O)Cc3ccccc3)CC2)ccc1OC	-3.6	?	-6.7	0.0%	-7.8
Cc1nn(CCC(=O)NCCc2ccccc2Cl)c(=O)c2nn(-c3ccccc3)c(C)c12	0.6	?	-61.6*	?	-4.0
CCOC(=O)c1sc(-c2ccccc2)cc1N	58.8*	/	-15.3	146.1%	115.7*
Clc1ccc(-n2ncc3c(NCC4CCCO4)ncnc32)cc1 (centres undefined)	39.9*	146.3%	47.2	163.6%	50.0*
COc1ccc(NC(=O)c2ccc3ncsc3c2)cc1	57.8*	281.7%	75.5	1.6%[0.00184 µM]	114.4*
COc1cccc(/C=N/NC(=O)c2cnn(-c3ccccc3)c2N)c1	45.9*	88.6%	45.1	74.7%	71.7*
CCC(=O)NC(c1ccccc1)c1nc2ccccc2[nH]1 (centres undefined)	44.1*	43.2%	3.3	24.4%	67.9*
SMILES	Cycloheximide cs	Pf growth 96h	HCMV inh	Pf growth 48h	Shiga inhibitor
Cc1ccc(NC(=O)O/N=C/c2ccc(N(C)C)cc2)cc1	21.3*	-13.9%	10.1	43.7%	22.4
CC(=O)NC1(c2ccccc2)CCN(CC(=O)N2CCC(C)CC2)CC1	-2.3	34.2%	-2.4	5.5%	-4.1
Cc1ccc(C)c(N2CCN(C(=O)c3ccc(CS(=O)(=O)c4ccc(Br)cc4)o3)CC2)c1	/	/	-20.0	/	/
Cc1ccc(OCC(=O)c2cc(C)c(C)cc2C)c([N+](=O)[O-])n1	1.5	-5.6%	67.2	/	18.9
CCC(=O)NCCC1CCc2ccc3c(c21)CCO3 (centres undefined)	/	-18.3%	/	-1.0%	/
Cc1ccc(-n2ncc(C(=O)NCc3ccco3)c2C2CCN(C(=O)OC(C)(C)C)CC2)c(C)c1	/	/	-17.8	/	/
CC(Nc1ccc2c(c1)OCCO2)C(=O)N1CCc2ccccc21 (centres undefined)	21.2*	32.7%	-33.8	27.0%	84.3*
Cc1ccc(S(=O)(=O)NCCc2csc(-c3cccc(F)c3)n2)cc1	/	/	-24.0	/	/
N#CC1=C(N)S[C@H](C(=O)C23CC4CC(CC(C4)C2)C3)[C@H]1c1ccncc1	-2.0	4.65µM*	/	10.4µM*	-4.9
O=[N+]([O-])c1ccc2nc(-[n+]3c(-c4ccccc4)cc(-c4ccccc4)cc3-c3ccccc3)[nH]c2c1	-3.3	?	/	?	-4.3
Oc1cccc2ccc[n+](CC(O)Cn3c4ccccc4c4ccccc43)c12 (centres undefined)	-1.7	?	-21.4	1.04µM*	-5.5
Cc1[nH]cnc1CSCc1ccc(Cl)cc1	22.8*	?	20.3	?	73.1*
COC(=O)c1cc(NC(=O)C2COc3ccccc3O2)cc(C(=O)OC)c1 (centres undefined)	-1.2	/	48.4	?	17.3
CCCNC(=O)c1cccc(S(=O)(=O)N2CC3(C)CC2CC(C)(C)C3)c1 (centres undefined)	/	13.1µM*	?	?	/
Cn1nnc2cc(C(=O)Nc3ccc(Cl)cc3)ccc21	12.9	101.4%	-10.2	31.7%	35.7
CCN(CC)C(=O)[C@H]1CC(CC(=O)NCCC2=CCCCC2)C(=O)N2CCc3c([nH]c4ccc(OC)cc34)[C@]12C (some centres undefined)	/	/	-9.5	/	/
Cc1ccc([N+](=O)[O-])c(OCCN2CCc3ccccc3C2)c1	16.0*	?	50.3	25.4%	30.1
Cc1ccc(S(=O)(=O)CCC(=O)Nc2nnc(-c3cccs3)o2)cc1	/	?	-6.8	-7.5%	/
Cc1c(Nc2nc(C(F)(F)F)nc3ccccc23)c(=O)n(-c2ccccc2)n1C	0.3	?	-15.3	-2.7%	-13.7
O=C1CCC/C1=C/Nc1ccc2c(c1)OCO2	42.2*	-17.9%	4.5	?	94.8*
N/C(=N\OC(=O)COc1ccc(Cl)cc1)c1cccnc1	15.2*	36.3%	-2.7	42.2%	62.2*
CC(C)ON(C(C(=O)NO)C(C)C)S(=O)(=O)c1ccc(-c2ccccc2)cc1 (centres undefined)	-4.3	/	/	/	32.8
O=C1CC(=O)NC(SCC(=O)Nc2ccccc2[N+](=O)[O-])=N1	-2.0	5.6%	-13.6	-1.6%	19.5
Cc1cc(NC(=O)Cn2nnc(-c3ccccc3NC(=O)c3ccccc3F)n2)no1	12.0	?	7.0	?	11.6
Cc1cc(C)cc(NC(=O)CCC(=O)Nc2cc(C)on2)c1	2.3	0.0%	105.8	0.8%	-9.6
O=c1[nH]c(C2CCCN(S(=O)(=O)Cc3ccccc3)C2)nc2c1nnn2Cc1cccc(Cl)c1 (centres undefined)	-0.4	9.7%	?	11.7µM*	23.3
O=C(NCCC(=O)N1CCN(c2ccccn2)CC1)c1ccc(Br)cc1	/	1.8%	-21.4	0.1%	/
COc1ccc(Nc2ncnc3ccccc23)cc1	29.7*	/	-25.1	131.7%	71.2*
